Experimental findings from PubChem BioAssay (Tox21) are described below.

Assay [1] is described as follows: Caspase-3/7 induction in HepG2 cells by small molecules, qHTS assay (AID 1346978). Note: nearly all actives have a fitted effect of over 15% in size. The conditions noted are these: HepG2 caspase-3/7 activation, Caspase-Glo luminescence, 17 h; series mostly up to 92.4 µM. Summed up:
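Caspase-3/7 induction was measured by Caspase-Glo 3/7 luminescence (30 min, room temperature) after a 17 hr compound exposure of wild-type HepG2 cells seeded at 2,000 per well and pre-incubated 5 hr.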
In general terms: qHTS replaces the single test concentration by a dilution series.

Assay [2] is described as follows: Caspase-3/7 induction in CHO-K1 cells by small molecules, qHTS assay (AID 1346980). Note: nearly all actives have a fitted effect of over 15% in size. Particulars: CHO-K1 caspase-3/7 induction, Caspase-Glo luminescence, 17 h; series mostly up to 92.4 µM. The gist of the method: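 Luminescent Caspase-Glo 3/7 read (30min, room temperature) quantified apoptosis induction. Cells were wild-type CHO-K1, treated with compound for 17hr at 37 C and 5% CO2.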

Assay [3] addresses Nuclear receptor subfamily 1 group I member 2 (Homo sapiens) (UniProt O75469). The assay is described as follows: Human pregnane X receptor (PXR) small molecule agonists, qHTS assay (AID 1346982). Note: nearly all actives have a fitted effect of over 35% in size. Note: potency is the fitted concentration of half-maximal effect. The conditions noted are these: PXR-Luc HepG2, CYP3A4 luciferase reporter, 24 h; series mostly up to 92.4 µM. The gist of the method: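 PXR-Luc HepG2 cells (CYP3A4 promoter-driven luciferase) were seeded in medium with 5% charcoal-stripped FBS, left 5 hr at 37 C, then exposed to compounds in DMSO for 24 hr. Luminescence was read after ONE-Glo addition.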

Assay [4] has as its target Nuclear receptor subfamily 1 group I member 2 (Rattus norvegicus) (UniProt Q9R1A7). The assay is described as follows: Rat pregnane X receptor (rPXR) activation by small molecules, qHTS assay (AID 1346983). Note: nearly all actives have a fitted effect of over 20% in size. The conditions noted are these: rPXR luciferase reporter cells, One-Glo luminescence, 24 h; max activation: hits give high values. The gist of the method:
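Luminescent readout (One-Glo luciferase, 30 min room temperature) followed 24 hr compound treatment at 37 C of rPXR cells plated 2,000 per well and preincubated 5hr; qHTS format with compounds delivered in DMSO.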

In assay [5] the target is Nuclear receptor subfamily 1 group I member 2 (Homo sapiens) (UniProt O75469). The assay is described as follows: CYP3A4 induction through human pregnane X receptor (PXR) by small molecules, qHTS assay (AID 1346984). Note: nearly all actives have a fitted effect of over 40% in size. Particulars: DPX-2 HepG2 PXR, CYP3A4-luciferin luminescence, 24 h; series mostly up to 46.1 µM. The gist of the method:
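DPX-2 cells (HepG2 co-transfected with PXR and CYP3A4 promoter-luciferase) treated with compounds 24 h at 37C; luciferin-IPA CYP3A4 substrate 3uM final added for 3 h, then One-Glo; luminescence read. qHTS format.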

For assay [6] the target is unchanged. In words: Human pregnane X receptor (PXR) activation by small molecules, qHTS assay (AID 1346985). Note: nearly all actives have a fitted effect of over 40% in size. The conditions noted are these: DPX-2 HepG2 CYP3A4-luciferase, 24 h; series mostly up to 38.3 µM. The gist of the method:
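DPX-2 cells (HepG2 co-transfected with a PXR response element and a CYP3A4-promoter luciferase construct) were seeded at 2,000 per well, rested 5 hr at 37C, then exposed to DMSO-dissolved compounds for 24 hr. Activation was read as luciferase luminescence.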

Assay [7] addresses Cytochrome P450 2D6 (Homo sapiens) (UniProt P10635). In words: Cytochrome P450 Family 2 Subfamily D Member 6 (CYP2D6) small molecule antagonists: luciferase reporter qHTS assay (AID 1671196). Note: nearly all actives have a fitted effect of over 50% in size. Note: potency is the fitted concentration of half-maximal effect. Particulars: P450-Glo CYP2D6 enzyme assay, luciferin luminescence, 1 h; series mostly up to 115 µM. Summed up:
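CYP2D6 enzyme–substrate mix was held with compound for 10 min at room temperature, then NADPH regeneration solution was added and the reaction ran 1 h at room temperature. Luciferin product was detected by luminescence after 20 min with detection reagent.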

Assay [8] is described as follows: Caspase-3/7 induction in CHO-K1 cells by small molecules, qHTS cell viability counter screen (AID 1346979). Note: nearly all actives have a fitted effect of over 35% in size. Note: potency is the fitted concentration of half-maximal effect. Particulars: CellTiter-Fluor fluorescence, 17 h; series mostly up to 92.4 µM. Summed up:
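Wild-type CHO-K1 cells were seeded at 1,500 per well, rested 5hr at 37 C, then exposed to compounds in DMSO. After 16hr, CellTiter-Fluor reagent was added and fluorescence read 1hr later as the viability measure.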

Assay [9] is described as follows: Caspase-3/7 induction in HepG2 cells by small molecules, qHTS cell viability counter screen (AID 1346981). Note: nearly all actives have a fitted effect of over 30% in size. The conditions noted are these: CellTiter-Fluor fluorescence, 17 h; series mostly up to 92.4 µM. Summed up: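 Wild-type HepG2 cells (2,000/well) were allowed to settle for 5 hr at 37 C, 5% CO2, then dosed with compounds in DMSO by pin transfer. After 16 hr at 37 C, CellTiter-Fluor was added and fluorescence read 1 hr later.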

A number with no mark means an inactive call. Results filed as inconclusive are left out. Activity calls are given as the source filed them. Calls come from the whole dose curve; as a rule, active = well fitted curve in the direction sought with a large enough effect in the repeat runs; inconclusive = weak or mixed curves; inactive = no such curve, though single readings can be large; an effect the other way counts as inactive or inconclusive.
% is set by controls: 0 for no effect and ±100 for the full control effect.

Sequence of Cytochrome P450 2D6 (Homo sapiens) (P10635 whole entry, looked up): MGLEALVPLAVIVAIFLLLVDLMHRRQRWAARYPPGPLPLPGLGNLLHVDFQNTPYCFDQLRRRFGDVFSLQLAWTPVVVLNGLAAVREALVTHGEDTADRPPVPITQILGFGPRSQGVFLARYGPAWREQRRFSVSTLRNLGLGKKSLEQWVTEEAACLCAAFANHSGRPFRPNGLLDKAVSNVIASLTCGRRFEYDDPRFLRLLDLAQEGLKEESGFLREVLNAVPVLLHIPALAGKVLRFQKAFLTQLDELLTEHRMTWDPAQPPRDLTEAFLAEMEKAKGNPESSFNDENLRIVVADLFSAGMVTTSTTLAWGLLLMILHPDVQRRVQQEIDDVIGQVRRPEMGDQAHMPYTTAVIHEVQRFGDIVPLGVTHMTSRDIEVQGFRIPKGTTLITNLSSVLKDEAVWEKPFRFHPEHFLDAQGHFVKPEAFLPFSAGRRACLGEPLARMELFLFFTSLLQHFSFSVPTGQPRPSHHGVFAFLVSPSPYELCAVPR
Sequence of Nuclear receptor subfamily 1 group I member 2 (Homo sapiens) (O75469 whole entry, looked up): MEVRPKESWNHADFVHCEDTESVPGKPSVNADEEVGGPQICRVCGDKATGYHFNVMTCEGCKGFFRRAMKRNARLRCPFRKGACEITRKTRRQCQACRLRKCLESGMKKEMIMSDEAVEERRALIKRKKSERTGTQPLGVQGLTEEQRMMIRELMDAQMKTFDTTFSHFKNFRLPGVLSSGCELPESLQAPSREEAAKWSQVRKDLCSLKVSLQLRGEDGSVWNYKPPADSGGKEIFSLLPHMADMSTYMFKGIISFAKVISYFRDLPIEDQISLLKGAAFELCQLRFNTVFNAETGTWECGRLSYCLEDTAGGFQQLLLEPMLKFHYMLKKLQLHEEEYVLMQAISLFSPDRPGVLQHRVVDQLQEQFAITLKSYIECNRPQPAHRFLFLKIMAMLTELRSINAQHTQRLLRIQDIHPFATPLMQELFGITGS
Sequence of Nuclear receptor subfamily 1 group I member 2 (Rattus norvegicus) (Q9R1A7 whole entry, looked up): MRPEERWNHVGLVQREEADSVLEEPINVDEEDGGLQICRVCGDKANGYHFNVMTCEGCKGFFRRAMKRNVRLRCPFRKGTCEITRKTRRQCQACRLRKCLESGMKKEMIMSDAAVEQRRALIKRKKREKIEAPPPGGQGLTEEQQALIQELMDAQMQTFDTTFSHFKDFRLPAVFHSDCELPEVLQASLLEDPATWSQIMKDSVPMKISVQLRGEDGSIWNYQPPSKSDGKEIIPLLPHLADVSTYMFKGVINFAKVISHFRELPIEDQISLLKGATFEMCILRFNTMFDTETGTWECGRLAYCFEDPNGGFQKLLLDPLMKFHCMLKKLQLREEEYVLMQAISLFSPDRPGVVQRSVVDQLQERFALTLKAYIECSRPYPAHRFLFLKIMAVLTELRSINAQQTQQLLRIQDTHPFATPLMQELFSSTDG

Consider `O=C1OC(CN2CCOCC2)CN1/N=C/c1ccc([N+](=O)[O-])o1` (configuration not stated), for which the Potency entry in assay [1], in assay [2], in assay [3], in assay [5] and in assay [6] was “inactive” throughout. Further, in assay [4], the max activation is -7.02%. Moreover, the Potency in assay [7] is 38.9 µM (active).

With `CCCCC`, the Potency entry in assay [1], in assay [8], in [2], in assay [5], in assay [6] and in assay [7] was “inactive” in each case. The Potency in [3] is 53.6 µM (active).

Take `CCN(CC)CCOC(=O)C(Cc1cccc2ccccc12)CC1CCCO1` (configuration not stated): the Potency entry in assay [1], in [8], in assay [2] and in assay [9] was “inactive” in each case. Besides, the max activation in assay [4] is 10.4%.

Turning to `CN(C)CCN(Cc1ccccc1)c1ccccn1`, the Potency entry in assay [1], in [8], in [2], in [9], in assay [5] and in assay [6] was “inactive” throughout. Also, the results for the Potency in [3] and in [7] were 6.68 µM (active) and 0.219 µM (active), respectively. Also, in assay [4], the max activation is 2.98%.

Consider `Cc1oc2c(NC(=O)c3c(Cl)cccc3Cl)cccc2c1C(C)(C)O`, for which the Potency result in assay [1], in [2] and in assay [7] was “inactive” each time. Further, the Potency is 61.1 µM (active) in assay [8] and 1.09 µM (active) in assay [3].

For the compound `CCOC(=O)NCCOc1ccc(Oc2ccccc2)cc1`, the Potency result in [1] and in assay [2] was “inactive” throughout. Further, the figures for the Potency in assay [3] and in [7] were 21.7 µM (active) and 35.6 µM (active), respectively.
